Rows were chosen to be rich in hits. Some 3.9% of all compounds tested hit in one or more screens of this group.
esBAF inh: SWI/SNF esBAF complex inhibition; AID 602393; reporter increase, % at 12.5 µM; mouse ES cells, Bmi1-luciferase knock-in reporter, 24 h; 100% = twice the neutral-well signal; 350,000 tested, 2% active; in the data active means activation above about 40%; inconclusive means no clear call, values can overlap the other calls;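 further: 0% = median of the plate's neutral control wells and 100% = double that signal; a rise in the Bmi1 reporter signal indicates esBAF inhibition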
HSF-1 act: increases HSF-1 driven luciferase reporter signal; NIH3T3-HGL HSF-1 luciferase reporter, MG132, 8 h; 100% = twice DMSO control signal; activation, % at 9 µM; 300,000 tested, 1.7% active;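 active means mean replicate activation of at least 50% with a set share of replicates each reaching 50%; inconclusive means only one of those two conditions met; inactive means mean below 50% and too few replicates reaching it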;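 further: 0% = median of the neutral control wells and 100% = twice that signal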
Wnt bcat act: activates Wnt/beta-catenin signaling in a reporter cell assay; activator, plate reader; activation, % at 9.35 µM; 300,000 tested, 1.2% active; in the data active means activation above about 30%, passing the limit was not always enough; inconclusive means no clear call, values can overlap the other calls;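 further: 0% = neutral control wells and 100% = positive control wells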
MITF act: MITF TRPM1 promoter activation in melanoma cells; activation, % at 12.5 µM; SK-MEL-5 TRPM1-promoter luciferase, 24 h; % of positive control, neutral wells = 0; 300,000 tested, 0.75% active;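 active means mean activation of at least 80% with every replicate also reaching 80%; inconclusive means mean reaches 80% but some replicate falls short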;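 further: 0% = neutral control wells and 100% = parthenolide positive control wells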
HSF1 inh: HSF1 inhibition; NIH3T3-HGL HSE-luciferase, MG132-induced, luminescence 8 h; active compounds read low; activity change, negative = inhibition, % at 7.5 µM (by protocol); 300,000 tested, 0.77% active;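 active means more than half of replicate wells show activity change below -50%, luminescence cut by over half; inconclusive means some wells, but at most half, below -50%; inactive means no replicate well below -50%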;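 further: luciferase reports HSF-1 transcriptional activity via heat shock element; 0% = median of DMSO wells and -100% = zero luminescence signal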
* marks the source's active call; other numbers are inactive results; ? = inconclusive; . = no result given.

SMILES	esBAF inh	HSF-1 act	Wnt bcat act	MITF act	HSF1 inh
COc1ccc2nc(NC(=O)c3c(C)noc3C)sc2c1	25	.	35*	.	.
O=C(O)CCn1nnc2ccccc21	.	13	47*	1	5
CCOc1ccc(C2C(C(=O)c3ccco3)=C(O)C(=O)N2CCCn2ccnc2)cc1 (stereo unspecified)	54*	4	26	13	10
Cc1cc(C)c(C(=O)CSc2nnc(N)s2)cc1C	.	23	3	13	11
Cc1ccc(CNc2ccc3c(c2)ncn3C)cc1	70*	7	41*	79	-3
Cc1ccc(Nc2nc(N)nc(CSC(=S)N3CCOCC3)n2)c(C)c1	.	19	13	57	15
COc1cccc(N2CCN(C(=S)Nc3ccc(F)cc3)CC2)c1	-5	-2	0	-10	-3
O=C(COC(=O)c1cccnc1Cl)c1ccccc1	44*	17	1	52	14
COCCOc1ccc(C(F)(F)F)cc1Nc1nc2ccccc2o1	62*	19	.	70	4
C[C@@H]1CN([C@H](C)CO)C(=O)c2cccc(NC(=O)Nc3cccc4ccccc34)c2O[C@H]1CN(C)C(=O)Nc1ccc(F)cc1	7	.	.	.	.
Cc1ccc(CSc2nc(N)cc(N)n2)cc1	37	4	4	56	9
O=C(Cc1ccccc1)Nc1ccc(NC(=O)c2ccco2)cc1Cl	-5	-63	-1	-3	-56*
CCOc1cc(C(=O)Nc2nnc(C)s2)cc(OCC)c1OCC	8	-19	1	.	2
S=C(Nc1ccc(Cl)cc1)c1nc2ccccc2s1	35	-36	.	45	-26
COC(=O)C[C@H]1C=C[C@@H](NC(=O)Nc2ccc(C(F)(F)F)cc2)[C@H](CO)O1	-2	.	.	.	.
Cc1cc(C)nc(CCNC(=O)C2CCC(=O)N(Cc3ccccc3F)C2)n1 (stereo unspecified)	8	9	1	9	0
O=C(N[C@H]1/C=C\[C@@H](O)CCCC1)OCc1ccccc1	70*	.	4	98*	.
CC1CN(C(=O)c2ccc(-c3ccccc3Cl)o2)CC(C)O1 (stereo unspecified)	33	29	3	67	16
COc1cccc(N2CCN(c3ncccn3)CC2)c1	43*	73*	.	64	42
Cc1cc(N(C)C)ccc1N=Nc1ccc2ncccc2c1	21	43	42*	28	17
CC1CCCN(C(=O)CCc2nnc(-c3ccc4c(c3)OCO4)o2)C1 (stereo unspecified)	42*	31	14	22	12
CC1=CC(=C2N=C(c3ccccc3)OC2=O)C=C(C)O1	64*	21	.	.	7
CSc1nsc(SCC(=O)NCc2ccc(C)cc2)n1	4	-84	-2	.	-79*
COc1ccccc1/C=C/c1nc2ccccc2c(=O)o1	22	27	-3	.	24
c1cncc(-c2noc(-c3ccc4ccccc4c3)n2)c1	-28	25	16	56	-3
SMILES	esBAF inh	HSF-1 act	Wnt bcat act	MITF act	HSF1 inh
O=S(=O)(NCC[C@H]1CC[C@H](NS(=O)(=O)c2ccccc2Cl)[C@H](CO)O1)c1ccc(Cl)cc1	10	.	.	.	.
COCC(=O)N(C)C[C@H]1Oc2ncc(-c3ccc(F)cc3)cc2C(=O)N([C@H](C)CO)C[C@H]1C	-2	.	.	.	.
C[C@@H]1CN([C@@H](C)CO)C(=O)c2cc(NC(=O)Nc3ccc(F)cc3)ccc2O[C@H]1CN(C)Cc1ccc(-c2ccccc2)cc1	2	.	.	.	.
Cc1noc(C)c1NC(=O)Nc1ccc2c(c1)CC(=O)N([C@@H](C)CO)C[C@@H](C)[C@H](CN(C)C(=O)Nc1ccccc1)O2	-2	.	.	.	.
O=C(Nc1ccc(F)cc1F)c1ccc2ncsc2c1	67*	-9	5	22	-7
CCOc1cc(/C=N/NC(=O)CN2CCCCC2)ccc1OCc1ccc(Cl)cc1	.	58*	-3	3	37
CC(C)(C)c1ccc(S(=O)(=O)Nc2ccc(C(O)(C(F)(F)F)C(F)(F)F)cc2)cc1	9	.	-1	.	.
O=[N+]([O-])c1ccccc1OCCCn1cnc2ccccc21	65*	25	16	104*	34
CCn1c(C(=O)OC)cc2c1ccn2-c1ccc(F)cc1	71*	52*	84*	121*	40
C/C(=N/N=C(/C)c1cccs1)c1cccs1	48*	7	15	.	3
COc1ccc(NC(=O)Nc2ccc3c(c2)CC(=O)N([C@H](C)CO)C[C@H](C)[C@@H](CN(C)C(=O)Nc2ccc(OC)cc2)O3)cc1	0	.	.	.	.
Cc1noc(C)c1S(=O)(=O)N(C)C[C@H]1OCCCC[C@H](C)Oc2ccc(NC(=O)NC(C)C)cc2C(=O)N([C@H](C)CO)C[C@H]1C	1	.	.	.	.
CCOC(=O)N1CCC(N(CCN(C)C)C(=S)Nc2cccc(SC)c2)CC1	8	-25	3	-6	-19
COc1ccc(-c2c(C)nc3c(-c4ccc(F)cc4)cnn3c2N)cc1	33	-32	27	.	-30
O=C(C[C@H]1C[C@@H]2c3cc(NC(=O)Nc4ccc(C(F)(F)F)cc4)ccc3O[C@@H]2[C@@H](CO)O1)NCc1cccnc1	1	.	.	.	.
CC1Sc2ccc(C(=O)O)cc2NC1=O (stereo unspecified)	-5	3	-1	.	-3
C(=C\c1nnc(-c2cccs2)o1)/c1ccccc1	7	?	-2	123*	40
C[C@@H]1CN([C@@H](C)CO)C(=O)c2cc(C#CCN(C)C)cnc2O[C@H]1CN(C)Cc1ccncc1	-1	.	.	.	.
C[C@@H]1CN([C@@H](C)CO)C(=O)Cc2cc(NS(=O)(=O)c3ccccc3)ccc2O[C@@H]1CN(C)S(C)(=O)=O	-1	.	.	.	.
CCN1C(=NCCc2cccs2)N[C@@H](c2cccs2)C(C(=O)OC)=C1C	-11	-69	.	14	-60*
CCCCn1c(N)c(S(=O)(=O)c2ccc(C)cc2)c2nc3ccccc3nc21	.	47	1	5	27
C[C@@H]1CN([C@H](C)CO)S(=O)(=O)c2ccc(C3=CCCCC3)cc2O[C@@H]1CN(C)Cc1cncnc1	-9	.	.	.	.
O=S(=O)(N[C@H]1CC[C@@H](CCn2cc(-c3ccccc3F)nn2)O[C@@H]1CO)c1ccc(Cl)cc1	10	.	.	.	.
O=C(O)c1cc2c(cc1NC(=O)c1ccccc1C(F)(F)F)OCCCO2	-1	-12	-1	-9	-5
COc1ccccc1-c1cn(CC[C@@H]2CC[C@H](NC(=O)Cc3ccccn3)[C@H](CO)O2)nn1	3	.	.	.	.
O=C(N/N=C/c1cn(-c2cccs2)nc1-c1ccccc1)c1ccc(O)cc1	.	57*	.	30	21
CCC(=O)N(C)C[C@@H]1Oc2cc(-c3cccnc3)ccc2S(=O)(=O)N([C@H](C)CO)C[C@H]1C	-2	.	.	.	.
CCC(=O)N1[C@H](CO)[C@@H]2c3ccccc3N(C(=O)CC(F)(F)F)C[C@@H]21	5	.	.	.	.
C[C@H]1CCCCO[C@H](CN(C)S(=O)(=O)c2ccc(Cl)cc2)[C@@H](C)CN([C@@H](C)CO)C(=O)c2cc(NS(=O)(=O)c3ccc(F)cc3)ccc2O1	-7	.	.	.	.

Screening results from PubChem BioAssay.
